In the supplement of paper PMC10849652:
Of roughly 8,800 targets only a part is listed; those with a hit were picked by preference. About 0.5% of all pairs of compound and target were hits.

Assays:
Experiment in all cases: log2 fold change, soluble protein after heating vs DMSO (PISA); higher = thermal stabilisation; K562 lysate, 10 uM; active = over 0.2 and 3.5 SD of the protein, either way, in both replicates (recomputed)
erlotinib = compound: C#Cc1cccc(Nc2ncnc3cc(OCCOC)c(OCCOC)cc23)c1 [erlotinib]
Summary of the method: (§1)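 A 30 min treatment with 10 μM compound was applied to crude K562 extract at 1 mg/mL protein in PBS pH 7.4 with 1 mM MgCl2. Heating for 3 min spanned 48°C-58°C, after which aliquots were pooled, adjusted to 0.5% NP-40 at 4°C and spun at 21,000xg for 90 min. TMTpro 16plex LC-MS/MS of the supernatant, with channel sums equalised, gave values recorded as log-two fold change in thermal stability against solvent controls, from duplicates.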

[1] = compound: C/C(=N\NC(=O)C1=CC(=CC=C1)S(=O)(=O)N2CCOCC2)/C3=C(C=CC(=C3)Cl)O
Summary of the method: as §1

[2] = compound: C1=CC(=CC=C1C2=NC3=C(N2)C=C(C=C3)C(=O)N)OC4=CC=C(C=C4)Cl
Summary of the method: as §1

[3] = compound: C1=CC2=C(C=CC(=C2)/C=C\3/C(=O)NC(=NCC4=CC=CS4)S3)N=C1
Summary of the method: as §1

[4] = compound: C1=CC2=NC=CN=C2C=C1/C=C/3\C(=O)NC(=O)S3
Summary of the method: as §1

[5] = compound: C1=CC=C(C=C1)C2=NC(=C(N2)C3=CC=NC=C3)C4=CC(=C(C=C4)Cl)O
Summary of the method: as §1

[6] = compound: C1=CC=C2C(=C1)C3=NNC4=CC=CC(=C43)C2=O
Summary of the method: as §1

[7] = compound: C1CCN(C1)C(=O)NC2=CC=CC(=C2)NC3=NC=C(C(=N3)NCCC4=CN=CN4)Br
Summary of the method: as §1

[8] = compound: C1CN(CCC1(CC2=CC=C(C=C2)Cl)N)C3=NC=NC4=C3C=CN4
Summary of the method: as §1

IRAK-1-4 Inhibitor I = compound: C1COCCN1CCN2C3=CC=CC=C3N=C2NC(=O)C4=CC(=CC=C4)[N+](=O)[O-] [IRAK-1-4 Inhibitor I]
Summary of the method: as §1

Measured: log2 fold change

AP4B1 (UniProt Q9Y6B7)
Chain of UniProt Q9Y6B7 (Q9Y6B7 whole entry, looked up): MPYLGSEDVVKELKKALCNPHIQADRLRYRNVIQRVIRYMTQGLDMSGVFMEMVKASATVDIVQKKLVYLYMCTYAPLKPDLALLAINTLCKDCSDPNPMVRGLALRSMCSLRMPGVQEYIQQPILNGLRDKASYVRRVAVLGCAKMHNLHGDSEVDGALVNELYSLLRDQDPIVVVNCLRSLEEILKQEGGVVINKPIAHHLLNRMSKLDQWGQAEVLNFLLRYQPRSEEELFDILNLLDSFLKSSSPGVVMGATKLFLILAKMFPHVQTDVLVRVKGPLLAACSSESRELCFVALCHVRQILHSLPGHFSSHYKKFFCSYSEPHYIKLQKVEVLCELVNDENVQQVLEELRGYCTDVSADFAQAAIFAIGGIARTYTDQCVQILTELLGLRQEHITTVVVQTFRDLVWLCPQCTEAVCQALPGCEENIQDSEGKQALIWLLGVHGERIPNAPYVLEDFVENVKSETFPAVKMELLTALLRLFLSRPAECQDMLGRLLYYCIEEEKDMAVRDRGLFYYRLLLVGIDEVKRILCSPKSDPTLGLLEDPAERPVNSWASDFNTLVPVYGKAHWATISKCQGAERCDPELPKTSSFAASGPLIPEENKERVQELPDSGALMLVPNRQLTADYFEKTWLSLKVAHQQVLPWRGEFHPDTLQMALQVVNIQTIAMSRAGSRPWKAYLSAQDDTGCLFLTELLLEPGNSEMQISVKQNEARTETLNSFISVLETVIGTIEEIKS
inactive: erlotinib 0.021 | [1] -0.038 | [2] 0.016 | [3] 0.096 | [4] 0.038 | [5] 0.019 | [6] -0.022 | [7] -0.018 | [8] 0.188 | IRAK-1-4 Inhibitor I 0.013

ANAPC7 (UniProt Q9UJX3)
Chain of UniProt Q9UJX3 (Q9UJX3 whole entry, looked up): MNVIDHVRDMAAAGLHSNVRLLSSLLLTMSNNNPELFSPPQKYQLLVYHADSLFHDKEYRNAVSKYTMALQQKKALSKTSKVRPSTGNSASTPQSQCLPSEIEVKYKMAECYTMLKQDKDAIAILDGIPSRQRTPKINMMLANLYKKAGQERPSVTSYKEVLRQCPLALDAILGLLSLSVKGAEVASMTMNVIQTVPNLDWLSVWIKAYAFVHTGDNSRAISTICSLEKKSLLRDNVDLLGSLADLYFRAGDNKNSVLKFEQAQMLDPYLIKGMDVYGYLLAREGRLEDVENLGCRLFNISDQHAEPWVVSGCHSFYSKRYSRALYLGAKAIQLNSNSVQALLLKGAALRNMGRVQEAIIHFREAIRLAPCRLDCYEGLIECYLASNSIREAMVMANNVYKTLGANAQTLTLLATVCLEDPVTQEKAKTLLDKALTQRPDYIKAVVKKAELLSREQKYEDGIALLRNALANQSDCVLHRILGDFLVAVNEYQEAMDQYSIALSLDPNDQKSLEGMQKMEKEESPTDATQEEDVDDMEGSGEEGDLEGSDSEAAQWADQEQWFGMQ
inactive: erlotinib -0.001 | [1] 0.006 | [2] 0.002 | [3] 0.024 | [4] -0.016 | [5] 0.003 | [6] 0.027 | [7] 0 | [8] -0.017 | IRAK-1-4 Inhibitor I 0.005

ACYP1 (UniProt P07311)
Chain of UniProt P07311 (P07311 whole entry, looked up): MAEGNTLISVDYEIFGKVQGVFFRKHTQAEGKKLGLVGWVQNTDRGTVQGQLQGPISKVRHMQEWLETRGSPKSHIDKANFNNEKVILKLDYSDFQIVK
inactive: erlotinib -0.032 | [1] 0.028 | [2] -0.007 | [3] -0.02 | [4] -0.008 | [5] -0.017 | [6] -0.01 | [7] 0.024 | [8] -0.004 | IRAK-1-4 Inhibitor I 0.013

AKAP8 (UniProt O43823)
Chain of UniProt O43823 (O43823 whole entry, looked up): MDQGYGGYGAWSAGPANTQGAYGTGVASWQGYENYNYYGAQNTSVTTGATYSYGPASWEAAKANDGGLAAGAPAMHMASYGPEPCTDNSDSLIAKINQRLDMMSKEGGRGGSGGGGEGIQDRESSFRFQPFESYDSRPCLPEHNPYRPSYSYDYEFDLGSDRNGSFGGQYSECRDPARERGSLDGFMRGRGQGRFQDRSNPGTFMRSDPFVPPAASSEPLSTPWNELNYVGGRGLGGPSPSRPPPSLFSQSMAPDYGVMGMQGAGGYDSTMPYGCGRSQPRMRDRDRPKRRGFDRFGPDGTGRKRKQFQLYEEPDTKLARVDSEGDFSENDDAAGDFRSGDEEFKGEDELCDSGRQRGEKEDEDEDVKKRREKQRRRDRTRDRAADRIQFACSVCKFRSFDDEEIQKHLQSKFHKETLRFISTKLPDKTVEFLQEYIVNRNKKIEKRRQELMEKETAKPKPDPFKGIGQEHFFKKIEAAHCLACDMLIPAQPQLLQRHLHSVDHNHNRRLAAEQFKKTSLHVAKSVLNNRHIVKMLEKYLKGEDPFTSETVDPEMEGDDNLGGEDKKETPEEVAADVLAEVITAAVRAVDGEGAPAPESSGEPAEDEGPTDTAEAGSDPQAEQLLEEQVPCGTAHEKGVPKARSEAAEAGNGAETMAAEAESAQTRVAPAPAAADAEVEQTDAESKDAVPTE
inactive: erlotinib -0.015 | [1] 0.002 | [2] 0.038 | [3] -0.005 | [4] -0.04 | [5] 0.045 | [6] -0.047 | [7] 0.044 | [8] 0 | IRAK-1-4 Inhibitor I 0.089

ADD1 isoform 3 (UniProt P35611)
inactive: erlotinib -0.027 | [1] 0 | [2] 0.033 | [3] 0.011 | [4] -0.01 | [5] -0.004 | [6] 0.011 | [7] -0.015 | [8] -0.014 | IRAK-1-4 Inhibitor I -0.021

ALG13 (UniProt Q9NP73)
Chain of UniProt Q9NP73 (Q9NP73 whole entry, looked up): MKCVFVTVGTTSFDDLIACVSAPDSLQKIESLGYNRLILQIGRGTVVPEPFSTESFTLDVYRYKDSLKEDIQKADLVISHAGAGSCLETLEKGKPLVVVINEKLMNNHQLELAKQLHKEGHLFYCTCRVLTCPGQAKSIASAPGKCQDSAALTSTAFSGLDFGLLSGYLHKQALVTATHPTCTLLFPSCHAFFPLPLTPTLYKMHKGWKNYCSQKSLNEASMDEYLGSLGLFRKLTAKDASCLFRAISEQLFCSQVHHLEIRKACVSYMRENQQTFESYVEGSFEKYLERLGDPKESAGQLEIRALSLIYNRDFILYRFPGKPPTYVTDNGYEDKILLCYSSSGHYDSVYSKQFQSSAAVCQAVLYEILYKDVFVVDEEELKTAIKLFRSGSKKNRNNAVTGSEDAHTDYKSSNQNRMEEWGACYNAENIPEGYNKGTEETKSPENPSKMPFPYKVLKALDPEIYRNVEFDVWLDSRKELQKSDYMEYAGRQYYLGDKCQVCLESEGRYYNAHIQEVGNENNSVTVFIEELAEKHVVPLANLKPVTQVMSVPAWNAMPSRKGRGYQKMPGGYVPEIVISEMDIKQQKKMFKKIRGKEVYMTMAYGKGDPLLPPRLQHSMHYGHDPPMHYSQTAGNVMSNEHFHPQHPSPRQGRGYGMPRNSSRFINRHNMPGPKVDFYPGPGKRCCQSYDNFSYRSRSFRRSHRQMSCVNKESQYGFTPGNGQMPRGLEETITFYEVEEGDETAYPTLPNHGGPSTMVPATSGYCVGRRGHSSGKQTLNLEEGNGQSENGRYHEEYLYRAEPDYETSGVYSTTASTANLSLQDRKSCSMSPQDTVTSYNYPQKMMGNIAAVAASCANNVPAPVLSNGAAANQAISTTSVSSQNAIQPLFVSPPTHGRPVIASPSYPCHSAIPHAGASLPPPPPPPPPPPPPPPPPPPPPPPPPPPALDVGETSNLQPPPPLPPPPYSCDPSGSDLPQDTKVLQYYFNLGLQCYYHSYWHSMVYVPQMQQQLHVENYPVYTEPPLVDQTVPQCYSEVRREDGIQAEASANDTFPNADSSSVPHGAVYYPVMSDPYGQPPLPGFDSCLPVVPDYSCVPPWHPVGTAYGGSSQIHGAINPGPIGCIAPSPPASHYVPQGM
inactive: erlotinib 0.022 | [1] -0.014 | [2] 0.049 | [3] -0.008 | [4] -0.048 | [5] 0.047 | [6] -0.032 | [7] -0.01 | [8] 0.083 | IRAK-1-4 Inhibitor I -0.02

ABHD12 isoform 2 (UniProt Q8N2K0)
inactive: erlotinib -0.027 | [1] -0.031 | [2] -0.062 | [3] 0.074 | [4] 0.037 | [5] -0.064 | [6] 0 | [7] -0.03 | [8] 0.048 | IRAK-1-4 Inhibitor I 0.014

AGGF1 (UniProt Q8N302)
inactive: erlotinib -0.015 | [1] -0.056 | [2] 0.054 | [3] -0.19 | [4] -0.077 | [5] 0.018 | [6] 0.057 | [7] -0.038 | [8] -0.022 | IRAK-1-4 Inhibitor I 0.023

ACACB (UniProt O00763)
inactive: erlotinib 0.042 | [1] 0.097 | [2] -0.025 | [3] 0.018 | [4] -0.02 | [5] -0.01 | [6] -0.008 | [7] -0.005 | [8] 0.015 | IRAK-1-4 Inhibitor I 0.025

ASNS (UniProt P08243)
inactive: erlotinib 0.024 | [1] 0.067 | [2] -0.019 | [3] -0.007 | [4] 0.017 | [5] -0.023 | [6] -0.018 | [7] 0.016 | [8] 0.038 | IRAK-1-4 Inhibitor I 0.011

ACACA isoform 4 (UniProt Q13085)
inactive: erlotinib 0.024 | [1] 0.039 | [2] -0.029 | [3] -0.012 | [4] 0.011 | [5] 0.019 | [6] -0.047 | [7] 0.003 | [8] 0.024 | IRAK-1-4 Inhibitor I 0.005

APOB (UniProt P04114)
inactive: erlotinib -0.028 | [1] -0.001 | [2] -0.032 | [3] -0.029 | [4] -0.021 | [5] 0 | [6] -0.055 | [7] -0.067 | [8] 0.015 | IRAK-1-4 Inhibitor I 0.097

AKT1 (UniProt P31749)
inactive: erlotinib -0.008 | [1] 0.042 | [2] -0.004 | [3] 0.121 | [4] 0.019 | [5] 0.059 | [6] 0.018 | [7] -0.034 | [8] 0.03 | IRAK-1-4 Inhibitor I -0.005

AK2 (UniProt P54819)
inactive: erlotinib -0.011 | [1] -0.052 | [2] 0.035 | [3] -0.002 | [4] 0.002 | [5] 0.016 | [6] 0.014 | [7] -0.008 | [8] -0.002 | IRAK-1-4 Inhibitor I 0.005

ACIN1 isoform 5 (UniProt Q9UKV3)
inactive: erlotinib -0.011 | [1] -0.025 | [2] -0.023 | [3] -0.028 | [4] -0.037 | [5] 0.001 | [6] -0.001 | [7] -0.006 | [8] -0.007 | IRAK-1-4 Inhibitor I -0.006

ABL2 (UniProt P42684)
inactive: erlotinib -0.046 | [1] 0.068 | [2] 0.053 | [3] -0.014 | [4] -0.013 | [5] 0.045 | [6] -0.003 | [7] -0.065 | [8] -0.141 | IRAK-1-4 Inhibitor I -0.068

ARHGAP25 isoform 4 (UniProt P42331)
Chain of UniProt P42331 (P42331 whole entry, looked up): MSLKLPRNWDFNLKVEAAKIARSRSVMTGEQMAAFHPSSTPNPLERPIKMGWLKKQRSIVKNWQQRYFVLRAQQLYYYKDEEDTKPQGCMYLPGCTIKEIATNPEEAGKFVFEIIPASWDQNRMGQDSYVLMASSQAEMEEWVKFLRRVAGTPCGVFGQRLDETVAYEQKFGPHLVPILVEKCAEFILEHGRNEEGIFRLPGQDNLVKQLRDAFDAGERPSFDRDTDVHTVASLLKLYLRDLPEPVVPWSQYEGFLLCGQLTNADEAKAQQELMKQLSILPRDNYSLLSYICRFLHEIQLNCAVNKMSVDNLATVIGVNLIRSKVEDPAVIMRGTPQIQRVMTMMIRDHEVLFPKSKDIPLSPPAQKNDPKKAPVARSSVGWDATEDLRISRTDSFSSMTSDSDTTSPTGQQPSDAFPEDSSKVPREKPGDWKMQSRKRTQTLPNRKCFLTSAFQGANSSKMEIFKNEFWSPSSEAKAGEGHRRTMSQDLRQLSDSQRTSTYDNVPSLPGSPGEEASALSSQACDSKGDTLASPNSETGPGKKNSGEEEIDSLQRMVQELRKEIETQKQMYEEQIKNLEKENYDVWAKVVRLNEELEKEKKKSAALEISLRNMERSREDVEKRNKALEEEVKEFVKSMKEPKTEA
inactive: erlotinib 0.029 | [1] 0.045 | [2] 0.026 | [3] -0.031 | [4] -0.031 | [5] -0.002 | [6] -0.029 | [7] 0.007 | [8] 0.034 | IRAK-1-4 Inhibitor I -0.006

ALDH1A1 (UniProt P00352)
Chain of UniProt P00352 (P00352 whole entry, looked up): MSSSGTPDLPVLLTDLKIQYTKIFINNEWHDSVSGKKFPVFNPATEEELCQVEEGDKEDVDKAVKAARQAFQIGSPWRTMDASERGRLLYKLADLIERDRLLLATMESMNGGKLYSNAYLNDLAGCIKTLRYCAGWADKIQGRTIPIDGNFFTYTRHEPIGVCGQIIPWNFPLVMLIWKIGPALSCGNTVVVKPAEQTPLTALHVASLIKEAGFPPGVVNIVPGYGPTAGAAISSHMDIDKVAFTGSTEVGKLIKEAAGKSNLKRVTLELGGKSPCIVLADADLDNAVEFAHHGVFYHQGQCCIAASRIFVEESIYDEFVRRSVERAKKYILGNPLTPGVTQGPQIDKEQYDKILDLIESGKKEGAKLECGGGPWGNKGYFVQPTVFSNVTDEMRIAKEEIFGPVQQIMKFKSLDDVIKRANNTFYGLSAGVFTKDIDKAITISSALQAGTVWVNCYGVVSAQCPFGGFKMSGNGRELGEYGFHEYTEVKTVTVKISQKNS
inactive: erlotinib -0.048 | [1] 0.044 | [2] -0.054 | [3] 0.048 | [4] 0.008 | [5] -0.033 | [6] 0.132 | [7] 0.027 | [8] 0.012 | IRAK-1-4 Inhibitor I -0.029

ANP32A (UniProt P39687)
Chain of UniProt P39687 (P39687 whole entry, looked up): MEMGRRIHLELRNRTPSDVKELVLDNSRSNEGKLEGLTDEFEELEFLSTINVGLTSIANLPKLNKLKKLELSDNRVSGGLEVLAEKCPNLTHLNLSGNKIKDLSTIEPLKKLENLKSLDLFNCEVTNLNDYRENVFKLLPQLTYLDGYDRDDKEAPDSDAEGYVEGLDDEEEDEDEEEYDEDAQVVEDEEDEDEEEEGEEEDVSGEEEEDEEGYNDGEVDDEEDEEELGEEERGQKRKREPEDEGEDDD
inactive: erlotinib -0.147 | [1] 0.075 | [2] -0.199 | [3] -0.012 | [4] 0.012 | [5] 0.006 | [6] 0.018 | [7] 0.026 | [8] -0.008 | IRAK-1-4 Inhibitor I 0.013

ARHGAP6 (UniProt O43182)
inactive: erlotinib 0.013 | [1] -0.145 | [2] -0.04 | [3] 0.061 | [4] 0.07 | [5] 0.041 | [6] -0.005 | [7] -0.016 | [8] 0.037 | IRAK-1-4 Inhibitor I 0.015

ABCD3 (UniProt P28288)
inactive: erlotinib -0.1 | [2] 0.217 | [3] -0.051 | [4] -0.055 | [5] -0.075 | [6] -0.031 | [7] -0.084 | [8] 0.044 | IRAK-1-4 Inhibitor I -0.003
active: [1] 0.556

ARL1 (UniProt P40616)
inactive: erlotinib 0.006 | [1] -0.212 | [2] 0.037 | [3] -0.022 | [4] -0.03 | [5] -0.013 | [6] -0.018 | [7] -0.046 | [8] 0.025 | IRAK-1-4 Inhibitor I 0.053

AARS2 (UniProt Q5JTZ9)
inactive: erlotinib 0.013 | [1] -0.047 | [2] -0.05 | [3] 0.004 | [4] -0.013 | [5] 0.005 | [6] -0.026 | [7] -0.008 | [8] 0.038 | IRAK-1-4 Inhibitor I -0.024

ABHD17A isoform 2 (UniProt Q96GS6)
inactive: erlotinib -0.016 | [1] -0.046 | [2] 0.081 | [3] 0.025 | [4] 0.022 | [5] -0.009 | [6] -0.07 | [7] -0.023 | [8] 0.025 | IRAK-1-4 Inhibitor I 0.006

ABCA3 (UniProt Q99758)
inactive: erlotinib -0.022 | [1] -0.028 | [2] -0.033 | [3] 0.036 | [4] -0.096 | [5] 0.037 | [6] 0.211 | [7] -0.118 | [8] 0 | IRAK-1-4 Inhibitor I 0.114

AGPAT1 (UniProt Q99943)
inactive: erlotinib 0.012 | [1] 0.027 | [2] -0.145 | [3] 0.05 | [4] 0.028 | [5] -0.023 | [6] -0.01 | [7] -0.019 | [8] 0.01 | IRAK-1-4 Inhibitor I 0.036

ABCC5 (UniProt O15440)
inactive: erlotinib 0.059 | [1] -0.581 | [2] 0.057 | [3] -0.028 | [4] -0.127 | [5] -0.112 | [6] -0.248 | [7] -0.038 | [8] 0.072 | IRAK-1-4 Inhibitor I -0.067

ABI1 isoform 9 (UniProt Q8IZP0)
inactive: erlotinib -0.014 | [1] -0.003 | [2] 0.025 | [3] 0.01 | [4] -0.007 | [5] 0.009 | [6] -0.014 | [7] 0.006 | [8] 0.004 | IRAK-1-4 Inhibitor I -0.021

ABHD17B (UniProt Q5VST6)
Chain of UniProt Q5VST6 (Q5VST6 whole entry, looked up): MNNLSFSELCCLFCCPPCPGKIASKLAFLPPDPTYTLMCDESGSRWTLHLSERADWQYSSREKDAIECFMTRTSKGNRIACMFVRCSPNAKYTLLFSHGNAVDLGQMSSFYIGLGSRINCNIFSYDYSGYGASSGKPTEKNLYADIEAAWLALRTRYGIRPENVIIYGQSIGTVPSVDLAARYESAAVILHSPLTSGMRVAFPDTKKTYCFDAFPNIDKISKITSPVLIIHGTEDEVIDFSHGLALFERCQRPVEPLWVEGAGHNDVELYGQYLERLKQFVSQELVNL
inactive: erlotinib -0.08 | [1] -0.047 | [2] -0.011 | [3] 0.044 | [4] -0.043 | [5] 0 | [6] 0.021 | [7] 0.064 | [8] -0.111 | IRAK-1-4 Inhibitor I 0.014
